Assay outcomes deposited in PubChem BioAssay by National Center for Advancing Translational Sciences (NCATS).
MARV entry inh – Marburg virus entry inhibition; Marburg virus pseudotyped entry inhibition, cell reporter; 1.8% of 300,000 active; Potency, µM (top dose mostly 37.8 µM), usual class: inhibitors; calls by dose curve; tested in HEK293 cells
Pf growth 48h – P. falciparum growth inhibition at 48 hours (one generation); P. falciparum luciferase growth in erythrocytes, 48 h; Potency, µM (series often up to 28.7 µM), hits mostly inhibitors; 5.9% of 310,000 active; AID 504832
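Parasite viability was followed by luminescence of a genomically integrated firefly luciferase. Cultures held 0.1% parasitemia at 2% hematocrit (final), incubated under 5% CO2 at 37 C.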
Pf growth 96h – P. falciparum growth inhibition at 96 hour, primary screen for plastid delayed-death inhibitors; 6.9% of 320,000 active; Potency, µM (series often up to 28.7 µM), usual class: inhibitors; P. falciparum luciferase reporter growth, 96 h; AID 504834
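Parasite growth measured via integrated firefly luciferase reporter in P. falciparum. Infected erythrocytes at 2% hematocrit, 0.05% parasitemia final were treated 96 hours at 37 C under 5% CO2, and luminescence was read.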
Shiga toxin inh – Shiga toxin inhibition; Vero cells, Shiga toxin protein synthesis inhibition reporter; inhibition, % at 38.7 µM; 9.2% of 290,000 active; AID 2315; in the data active = inhibition mostly above about 28%, no sharp cut-off; inactive = mostly below about 43%
CHX counter – affects cycloheximide protein synthesis inhibition readout, counter-screen | cell reporter, cycloheximide protein synthesis inhibition counterscreen | max response, % | 12% of 300,000 active | AID 2314; in the data active = max response mostly above about 13%, no sharp cut-off; inactive = mostly below about 14%; note: read at 38.3 µM for the half of the compounds with a filed dose
LASV entry inh – Lassa virus entry inhibition | Potency, µM (top dose mostly 37.9 µM), actives largely listed as inhibitors | Lassa virus pseudotype entry inhibition, cell reporter | AID 540256 | 1.2% of 300,000 active; calls by dose curve; tested in HEK293 cells; note: nearly all actives have a fitted effect of over 50% in size
A number is an active result; n = inactive; u = inconclusive; x = no result given; [ ] = another dose, or the depositor's remark. Sampled rows, rich in hits. Any-hit rate of the full collection: about 19%. Unless noted, calls come from the whole dose curve; as a rule, active = well fitted inhibition curve with a large enough effect; inconclusive = small, poorly fitted or top-dose-only effect, or another doubt; inactive = no such curve, though single readings can be large or run the other way.

SMILES	MARV entry inh	Pf growth 48h	Pf growth 96h	Shiga toxin inh	CHX counter	LASV entry inh
CCc1nn2c(=O)cc(COC(=O)c3cc(Cl)c(OC)c(OC)c3)nc2s1	x	12µM	u	x	x	x
COc1ccsc1C(=O)NCCN1CCOCC1	n	n	n	n	n	n
CCC(=O)NCCc1nc2cc(NC(=O)c3ccc(F)cc3)ccc2n1C	x	n[0.00184 µM]	n	89	43	x
C=CCNc1ncnc2c1[nH]c1ccc(C)cc12	u	u	u	79.4	43.5	n
CCOc1ccc(C(=O)Nc2cccc(-c3ccc(N4CCOCC4)nn3)c2)cc1OCC	u	n	u	x	x	n
S=C(NCCc1ccccc1)Nc1ccc(Br)cc1	u	n	n	n	53	n
CCOc1ccc2nc(NC(=O)CSc3nc4ccccc4c(=O)n3Cc3ccco3)sc2c1	u	u	1.3µM	n	n	n
COc1c(C(CC(C)C)OC(C)=O)ccc2c1C(=O)OCc1cc(C)cc(O)c1O2 (stereo unspecified)	x	8.3µM	n	n	n	x
Cc1ccccc1C(=O)Nn1cnnc1	n	n	n	x	n	n
Cc1onc(-c2ccccc2)c1C(=O)Nc1nc2c(s1)C(=O)CC(C)(C)C2	u	n	u	n	n	n
CC1CCN(C(=O)CSCc2ccc(Cl)cc2)CC1	n	x	n	n	34.9	n
OC1(c2cccc(C(F)(F)F)c2)CCN(c2ncnc3c2[nH]c2ccccc23)CC1	u	n	n	n	n	n
CCOC(=O)c1cnc2scnn2c1=O	u	x	n	n	n	n
Cc1ccc(S(=O)(=O)Oc2ccc(C3C4=C(CCCC4=O)N(CCC(=O)O)C4=C3C(=O)CCC4)cc2Cl)cc1	n	3.29µM	3.29µM	n	n	n
FC(F)(F)c1ccc(-n2ccnc2)nc1	n	n	n	n	n	n
C=CCn1c2ccccc2c2nnc(SCCN3CCCCC3)nc21	x	u	10µM	x	n	x
Cc1cc(C=O)c(C)n1-c1ccc2c(c1)OCO2	x	n	3.7µM	n	n	x
CCOC(=O)C(=CNc1ccccc1N1CCOCC1)C(=O)OCC	n	n	u	n	n	u
Cc1cc(=O)[nH]c(SCc2csc(-c3ccccc3)n2)n1	n	n	n	n	20	n
Cc1ccc(NC(=O)c2ccc(Br)o2)cc1S(=O)(=O)N(C)C	u	n	n	78.5	24.3	u
Cc1ccc(C)c(NC(=O)CSc2nc3c(c(=O)n2C)SC(C)C3)c1 (stereo unspecified)	n	u	u	n	n	x
Nc1nnc(CC(=O)N/N=C\c2cc([N+](=O)[O-])ccc2O)s1	n	n	10µM	n	n	n
Cc1ccc([N+](=O)[O-])cc1S(=O)(=O)n1ccnc1C	u	5.2µM	n	n	n	n
CN1c2ccccc2Oc2nnc(Cl)cc21	n	n	n	n	n	n
CC1CCCC(C)N1C(=O)c1ccccc1Nc1ccc(SC(F)F)cc1 (stereo unspecified)	12µM	u	13µM	n	n	u
SMILES	MARV entry inh	Pf growth 48h	Pf growth 96h	Shiga toxin inh	CHX counter	LASV entry inh
CN(c1ccc(C(=O)N2CCCCCC2)cc1)S(=O)(=O)c1ccc(Cl)cc1	n	u	n	n	n	u
COc1ccc(C(=O)/C=C2\Sc3ccccc3N2C)cc1	u	n	n	n	35	u
CC(CCN(C)C)OC(=O)c1ccc(C(C)c2ccccc2)o1 (stereo unspecified)	u	n	u	n	18.4	n
Nc1ccc(C(=O)Nc2nccs2)cc1	u	n	n	125	33	x
COc1cc(C2CC(=O)Oc3cc(C)c(Br)c(C)c32)cc(OC)c1OC (stereo unspecified)	x	x	x	n	n	x
N#Cc1ccc(C(=O)OCC(=O)NC(=O)NCc2ccccc2)cc1	n	n	n	x	x	n
CCSc1nnc(-c2cccc(S(=O)(=O)N(CC)CC)c2)n1Cc1ccccc1	15µM	15µM	n	n	n	23µM
COc1ccccc1CN1CCN(Cc2nc(-c3cccs3)no2)CC1	x	n	5.9µM	85	50	x
Cc1ccc(CCNC(=O)c2ccc3c(=O)n(-c4ccccc4)c(=O)[nH]c3c2)cc1	n	x	x	x	x	n
Fc1ccc(N/N=C2/CCSc3sccc32)c(F)c1	n	n	n	28	15	u
COc1ccc(-c2csc(NC(=S)NC(=O)c3ccccc3)n2)cc1Br	n	n	n	n	n	n
O=c1[nH]c2ccc(Cl)cc2c(-c2ccccc2)c1N1CCOCC1	x	n	n	n	n	x
C#CCn1c(COc2ccccc2C)nc2ccccc21	u	x	x	x	x	n
O=C(O)c1ccc(/C=N/n2cc(-c3ccccc3)[nH]c2=S)cc1	x	n	n	n	n	x
COc1ccc(N2CCN(C(c3cccs3)C(C)NS(=O)(=O)c3ccccc3)CC2)cc1 (stereo unspecified)	u	13µM	u	n	n	u
Cc1ccc(S(=O)(=O)N2CCOCC2)cc1NC(=O)COC(=O)c1ccc(OCc2c(C)noc2C)cc1	n	13.1µM	u	n	n	n
COc1ccc(/C=C/C(=O)Nc2cc(=O)n(C)c(=O)n2C)cc1	n	n	n	n	31	n
Cc1ccc(NC(=O)CSc2nccn2C)cc1S(=O)(=O)N1CCOCC1	n	n	u	n	n	n
Cc1onc(-c2ccccc2Cl)c1C(=O)Nc1ccccc1	n	n	n	n	n	n
COc1ccc(C(=O)NCCSc2c[nH]c3ccccc23)cc1OC	n	x	x	x	x	n
COc1cccc(CNC(=O)N2CCN(c3ccccc3C)CC2)c1	n	n	n	n	n	u
COc1ccc(-c2cc(C(=O)Oc3ccc(Cl)cc3)c3ccccc3n2)cc1	x	x	x	x	x	n
CCOc1ccc(-c2cc3c(=O)n(CC(=O)Nc4c(C)cccc4C)ccn3n2)cc1	x	x	x	x	x	n
O=C(c1nnsc1S(=O)(=O)c1ccc(Cl)cc1)N1CCOCC1	u	n	u	45.4	28.1	u
N#Cc1ccc(C23CC4(C2)[C@H](CN(CC2CCCCC2)[C@@H]4c2ccccc2)C3c2ccc(C(F)(F)F)cc2)cc1 (stereo partly specified)	x	10µM	u	n	n	x
O=C(COc1ccc(S(=O)(=O)N2CCOCC2)cc1)NC1CCCCC1	x	u	11.7µM	x	x	x
O=C(Nc1ccnn1C1CCN(Cc2cccc(OCCO)c2)CC1)C1CC1	u	n	u	n	n	n
CCOC(=O)c1cc(C#N)c(Nc2ccccc2OC)nc1C(F)(F)F	n	n	n	n	n	n
FC(F)(F)c1ccccc1NC(=S)Nc1cccc2cnccc12	n	n	n	n	n	n
